Screening results deposited in PubChem by several laboratories.
AHR act: AHR activators, primary screen, cell-based, luminescence, luciferase reporter, human; actives 2.5% (n = 320,000); AHR-responsive luciferase reporter cells; Aryl hydrocarbon receptor (Homo sapiens), P35869; AID 2796, 2010; activation, % at 5 µM; in the data active = activation above about 47%;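 note: 0% = vehicle wells and 100% = reference agonist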
SUMO Mot1 rescue: yeast Mot1-301 growth rescue at high temperature, primary screen, SUMOylation pathway inhibitor project, S. cerevisiae, ATP luminescence, 38.5C; S. cerevisiae Mot1-301 growth rescue; percent above DMSO median, 100 means doubled; growth rescue, % at 18.8 µM; actives 1% (n = 320,000);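 active = every valid replicate shows activation above 250% relative to neutral control wells; inactive = the rest, any valid replicate at or below 250%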;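 note: OY570 slx delta 5 strain wells were the positive control but not used for scaling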
Bfl-1 A1 inh: caspase 3/7 activation in MEF A1-2A-BIM cells, primary screen, A1 inhibitor project, cell-based, luminescence, HTS; Caspase-Glo 3/7 luminescence, 3 h; percent of clofoctol response, vehicle zero; caspase activation, % (concentration not given with the values); actives 0.066% (n = 330,000); AID 2462, 2010;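 active = over half of replicate activation scores above 10%, or exactly half above 10 with the replicate mean above 10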
VLA-4 inh: inhibition in human VLA-4 binding assay, primary screen, VLA-4 allosteric modulator project, MLPCN library, flow cytometry, VLA-4 expressing cells | Integrin alpha-4 (Homo sapiens), P13612 | ligand binding flow cytometry | inhibition, % (about 7 µM as worked out from the volumes in the protocol) | actives 0.2% (n = 330,000); in the data active = inhibition above about 50%
Target sequence (P13612 whole entry, looked up): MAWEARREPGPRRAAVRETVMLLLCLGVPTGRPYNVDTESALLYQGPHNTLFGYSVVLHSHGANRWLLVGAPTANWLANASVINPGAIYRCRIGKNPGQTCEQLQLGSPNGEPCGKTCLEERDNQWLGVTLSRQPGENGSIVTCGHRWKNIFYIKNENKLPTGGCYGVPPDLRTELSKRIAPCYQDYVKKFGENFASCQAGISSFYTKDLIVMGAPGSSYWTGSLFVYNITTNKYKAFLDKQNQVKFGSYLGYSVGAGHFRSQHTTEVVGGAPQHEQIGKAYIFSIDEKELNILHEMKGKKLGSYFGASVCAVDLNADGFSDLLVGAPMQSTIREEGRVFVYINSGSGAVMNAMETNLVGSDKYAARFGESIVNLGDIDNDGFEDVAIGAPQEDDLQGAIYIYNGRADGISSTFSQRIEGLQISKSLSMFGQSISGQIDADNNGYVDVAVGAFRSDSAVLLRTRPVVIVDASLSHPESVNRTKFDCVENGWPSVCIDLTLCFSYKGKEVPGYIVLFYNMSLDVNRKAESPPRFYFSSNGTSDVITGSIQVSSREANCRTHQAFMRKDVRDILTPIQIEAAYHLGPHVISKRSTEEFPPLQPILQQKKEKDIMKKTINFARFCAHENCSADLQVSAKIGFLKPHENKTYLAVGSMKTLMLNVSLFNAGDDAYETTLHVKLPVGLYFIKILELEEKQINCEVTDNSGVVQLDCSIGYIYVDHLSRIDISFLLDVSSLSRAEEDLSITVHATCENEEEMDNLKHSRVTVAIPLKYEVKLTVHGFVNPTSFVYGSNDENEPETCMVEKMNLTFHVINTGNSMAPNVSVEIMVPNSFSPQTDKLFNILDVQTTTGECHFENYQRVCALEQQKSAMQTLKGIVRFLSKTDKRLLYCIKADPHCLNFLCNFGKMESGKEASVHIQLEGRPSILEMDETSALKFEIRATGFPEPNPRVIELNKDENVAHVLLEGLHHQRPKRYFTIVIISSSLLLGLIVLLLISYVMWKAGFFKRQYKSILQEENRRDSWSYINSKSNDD
Efflux pump mplx: inhibitors of Candida efflux pumps in yeast, primary screen, S. cerevisiae, Nile Red, multiplex. S. cerevisiae Candida pump triplex. inhibition, % at 10 µM. actives 0.44% (n = 330,000);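 active = plate passing quality check with inhibition over a set limit, or well fluorescence over plate mean plus 4 SD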;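 note: Nile Red retained in pooled yeast measured as flow cytometry median fluorescence; 0% = buffer negative control and 100% = Enniatin B positive control; higher means more Nile Red kept so more efflux inhibition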
ALR inh: inhibitors of human ALR sulfhydryl oxidase, primary screen, biochemical, H2O2 detection, HRP-luminol luminescence, single point; AID 485317, 2010; purified ALR, DTT oxidation; actives 3.8% (n = 290,000); inhibition, % (no concentration beside the values);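 active = mean replicate inhibition above about 79%, with every replicate also reaching it, limit read from the data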
AHR act confirm: AHR activators, confirmation, cell-based, luminescence, luciferase reporter, human; human cells, AHR-responsive luciferase reporter; actives 87% (n = 2,300); shares compounds with AHR act; activation, % at 9 µM; in the data active = activation above about 49%;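 note: HepG2 hepatoma cells carrying a DRE-driven firefly luciferase reporter; 0% = vehicle wells and 100% = reference agonist wells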
PXR counter: human PXR activators, counter-screen for AHR activator project, cell-based, luciferase luminescence | AID 434939, 2010 | actives 88% (n = 2,300) | cell-based PXR reporter | shares compounds with AHR act | activation, % at 11.6 µM; in the data active = activation above about 11%;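 note: human hepatoma DPX-2 cells expressing full-length human PXR; 0% = DMSO and 100% = reference agonist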
Starred values were filed as active, the others as inactive; / = not tested or not shown. Sampled rows, rich in hits. Any-hit rate of the full collection: about 7.2%.

SMILES | AHR act | SUMO Mot1 rescue | Bfl-1 A1 inh | VLA-4 inh | Efflux pump mplx | ALR inh | AHR act confirm | PXR counter
COc1ccc(Nc2ncnc3nc[nH]c23)cc1OC | 90* | -2 | -1 | 5 | 1 | -4 | 75* | 21*
COc1ccc(C(=O)Nc2ccccc2C(=O)Nc2cccnc2)cc1 | 44 | 175 | 0 | 8 | 0 | / | / | /
O=C1CCN(Cc2ccccc2)C=C1c1ccc(C(F)(F)F)cc1 | 108* | 7 | 0 | 32 | 0 | 0 | 102* | 119*
O=[N+]([O-])c1cccc(/C=C/C=N/Nc2nc(N3CCCCC3)nc(N3CCCCC3)n2)c1 | -2 | / | 0 | 17 | 0 | 8 | / | /
S=c1[nH]nc(-c2ccccc2)n1/N=C/c1ccc(Cl)cc1 | / | -7 | 1 | -4 | 0 | 13 | / | /
O=S(=O)(c1ccc2c(c1)OCCO2)N1CCC(O)(c2ccc(Cl)cc2)CC1 | -2 | -13 | 2 | 6 | 0 | -9 | / | /
CC1=NC(C(F)(F)F)(C(F)(F)F)C2=C(CC(C)(C)CC2=O)N1Cc1ccco1 | -2 | 36 | 1 | 24 | 0 | -4 | / | /
Cc1ccc[n+](CC(=O)c2ccc(NC(=O)c3ccccc3)cc2)c1C | -1 | 9 | -1 | 1 | 0 | 8 | / | /
O=C1C(c2cc(=O)c3ccccc3[nH]2)=C(O)c2ccccc21 | 167* | -7 | -6 | -8 | 0 | 5 | 191* | 25*
CCC(=O)c1ccc(OC(=O)C2CCN(C3=NS(=O)(=O)c4ccccc43)CC2)cc1 | -2 | -8 | 0 | -6 | 0 | 0 | / | /
Cc1ccc2cc(CCNS(=O)(=O)c3ccc(Br)cc3)c(=O)[nH]c2c1C | 2 | -1 | -1 | -14 | 0 | / | / | /
Cc1nc2c(=O)[nH]c(=S)n(C)c2nc1C | 81* | -14 | 0 | -10 | 0 | 5 | 56* | 4
CCc1ccc(-c2ccc(SCc3ccccn3)nn2)cc1 | 9 | / | -2 | 0 | 0 | 4 | / | /
CCn1c(=O)c(C(=O)Nc2ncccc2O)c(O)c2ccccc21 | 10 | 4 | 1 | 2 | 0 | / | / | /
C=CCNc1nc(N2CCCC2)nc2ccccc12 | 84* | -1 | 0 | 4 | 0 | -1 | 35 | 12*
COc1ccc(/C=N/Nc2snc(SC)c2C#N)cc1OC | 84* | -12 | -1 | -5 | 0 | 8 | 137* | 25*
COCCNC(=S)N=Nc1c(O)[nH]c2c(C)cc(C)cc12 | 116* | -7 | 0 | 14 | 0 | -9 | 93* | 71*
CSc1nc(C)cc(Oc2ccccc2)n1 | -2 | 7 | 1 | -4 | 0 | -1 | / | /
O=C(O)c1cccc(NC(=O)c2cn(-c3ccccc3)nc2-c2cc3ccccc3o2)c1 | 9 | / | -1 | 9 | -1 | / | / | /
CC(=O)c1ccc(C(=O)N2CCC(n3nccc3NC(=O)C3CC3)CC2)cc1 | -1 | 375 | -1 | 2 | 0 | -3 | / | /
c1ccc(-c2noc(-c3ccc4c(c3)OCO4)n2)cc1 | 87* | -1 | -12 | -6 | 0 | -8 | 16 | 10
COc1ccc2nc(Nc3nc(CSc4nc5ccccc5s4)cc(=O)[nH]3)nc(C)c2c1 | 2 | -10 | 1 | 27 | 0 | 2 | / | /
O=C1c2ccccc2C(=O)N1CCCCN(C(=O)c1ccco1)c1ccc(Cl)cc1 | -3 | / | -1 | -45 | 0 | -12 | / | /
COC(=O)N/N=C/c1c(C)c(C(=O)c2ccc(F)cc2)n2ccccc12 | 86* | -1 | 0 | 4 | -1 | / | 74* | 94*
CCCc1nnc(NC(=O)C2CCN(C(=O)c3ccco3)CC2)s1 | 3 | 4 | 0 | 9 | 0 | -6 | / | /
SMILES | AHR act | SUMO Mot1 rescue | Bfl-1 A1 inh | VLA-4 inh | Efflux pump mplx | ALR inh | AHR act confirm | PXR counter
O=C(N/N=C\c1cc2c(cc1Cl)OCO2)c1cccnc1 | 80* | 20 | 0 | -1 | 0 | -2 | 79* | 13*
Cc1nnc(N/N=C/c2ccc(-c3ccccc3F)o2)n1N | 109* | -4 | 0 | 0 | 0 | 15 | 75* | 24*
Cc1ccc(S(=O)(=O)N(C)CC(=O)NNC(=O)Cc2ccccc2F)cc1 | 4 | 6 | 1 | -4 | 0 | 5 | / | /
O=C(Nc1ccc(Br)cc1)c1cccc(S(=O)(=O)Nc2cnc3ccccc3c2)c1 | 83* | 13 | 0 | 9 | 0 | 4 | 75* | 12*
Clc1ccc(-n2nnc(-c3cccnc3)n2)cc1Cl | 112* | 25 | -2 | -4 | 0 | 3 | 135* | 38*
CC(C)Cc1cc(C(=O)Nc2sc3c(c2C#N)CCC3)no1 | 2 | 7 | 0 | 14 | 0 | 10 | / | /
COc1ccc2nc(NNC(=O)C3COc4ccccc4O3)sc2c1 (centres undefined) | 117* | 15 | -1 | -3 | 0 | 99* | 76* | 30*
Cc1cc(-c2onc(C)c2C(=O)Nc2ccc(C(F)(F)F)cc2)no1 | 84* | -6 | 3 | 26 | 0 | -21 | 95* | 39*
Cn1cc(CN(CCO)Cc2cccs2)c(-c2ccccc2F)n1 | 0 | -5 | 0 | 0 | 0 | -4 | / | /
CNC(=S)N(CCc1c(C)[nH]c2ccc(OC)cc12)Cc1ccco1 | 36 | 0 | 1 | -3 | 0 | 49 | / | /
COc1ccc2sc(-c3ccc(N(C)C)cc3)c(C#CCCO)c2c1 | 109* | -18 | -3 | -2 | 0 | 14 | 129* | 19*
COc1ccc(S(=O)(=O)N2CCCCCC2)cc1C(=O)NCCOc1ccc(C)cc1 | -1 | 115 | 1 | 0 | 0 | / | / | /
Cc1c(C(=O)NCc2ccccn2)oc2c(Cl)cccc12 | 87* | 16 | 0 | 3 | 0 | 0 | 132* | 50*
CC(=O)Nc1ccc(S(=O)(=O)N2CCN(c3ccc([N+](=O)[O-])cc3)CC2)cc1 | / | 34 | 0 | 0 | 0 | 7 | / | /
COCCNC(=O)c1cc2c(-c3ccccc3F)nn(C)c2s1 | 98* | 16 | 1 | 15 | 0 | -1 | 122* | 24*
COc1ccc(OC)c(/C=C2\Oc3cc(OCC(=O)N4CCC(C(=O)O)CC4)ccc3C2=O)c1 | 0 | 275 | 0 | 0 | 0 | 2 | / | /
